# Results from PubChem BioAssay AID1259398 (Fisher Drug Discovery Resource Center, 2018).
# Several values for one entry are separate records, joined by “and”; a condition that tells them apart may be missing. Identical values can stand only once. The campaign covered roughly 290,000 compounds. About 230 (0.079%) were called active. No stated cut-off is given here; in the data, active means inhibition above about 40%; inactive means the rest. Many of the other results were omitted from the sample, so actives are more common in it than they were.
# Molecular target: Cyclic GMP-AMP synthase (Homo sapiens) (UniProt Q8N884)
# Sequence (Q8N884 whole entry, looked up): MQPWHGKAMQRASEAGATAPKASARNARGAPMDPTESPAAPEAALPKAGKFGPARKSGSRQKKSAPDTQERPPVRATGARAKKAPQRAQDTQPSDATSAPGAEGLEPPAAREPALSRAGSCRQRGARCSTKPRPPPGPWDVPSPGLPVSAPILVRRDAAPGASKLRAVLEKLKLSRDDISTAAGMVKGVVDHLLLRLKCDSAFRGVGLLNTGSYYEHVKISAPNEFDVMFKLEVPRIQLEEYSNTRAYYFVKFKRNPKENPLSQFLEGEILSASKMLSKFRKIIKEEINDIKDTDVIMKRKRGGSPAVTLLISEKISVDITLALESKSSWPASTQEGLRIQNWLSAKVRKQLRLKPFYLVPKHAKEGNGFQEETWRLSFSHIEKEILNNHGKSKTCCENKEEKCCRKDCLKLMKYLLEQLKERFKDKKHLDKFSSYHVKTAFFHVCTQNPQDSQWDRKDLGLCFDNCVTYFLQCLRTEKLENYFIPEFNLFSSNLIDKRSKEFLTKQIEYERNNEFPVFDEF
# Test: Biochemical Kinase-Glo luminescence primary assay, human cyclic GMP-AMP synthase inhibition (AID 1259398);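 further: 0% = vehicle reaction and 100% = reaction without DNA for no activity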
# Conditions: recombinant h-cGAS, ATP depletion, at 12.5 µM, active compounds read high
row,Structure (SMILES),inhibition
1,CC(=O)c1[nH]c(C)c(C(=O)N2CCCCC2CCc2ccccn2)c1C (stereo not drawn),-5.8% (inactive)
2,CC(NCc1ccccc1Cn1cccn1)C(=O)NC1CCCC1 (stereo not drawn),-4.67% (inactive)
3,CCn1ncc(C(=O)N2CC[C@@H]3CN(S(C)(=O)=O)[C@@H]3C2)c1C,-7.55% (inactive)
4,CN1CCn2nc(C(=O)NC(c3ccccc3)c3ccco3)cc2C1 (stereo not drawn),-5.91% (inactive)
5,C=CC(=O)Nc1ccc2ncnc(Nc3ccc(OCc4cccc(F)c4)c(Cl)c3)c2c1,43.2% (active)
6,C=CCn1c(SCC(=O)c2cc(C)n(Cc3ccco3)c2C)nc2sc(C)c(C)c2c1=O,-4.88% (inactive)
7,COc1ccc(-c2nnc(SCC(=O)N/N=C\c3ccccn3)n2-c2ccccc2)cc1OC,1.79% (inactive)
8,O=C(NCCc1ccco1)c1ccc2c(c1)OCO2,1.62% (inactive)
9,O=C(NC1CCN(c2ccccc2C(=O)NCc2cccc(C(F)(F)F)c2)CC1)c1ccccc1F,-3.47% (inactive)
10,CS(=O)(=O)c1cccc2sc(Cl)nc12,-7.81% (inactive)
11,O=[N+]([O-])c1cc(S(=O)(=O)C(F)(F)F)ccc1Oc1ccc2oc3c(c2c1)CCCC3,50.2% (active)
12,CN1CCN(C(=O)c2cc(COc3ccc(-n4cncn4)cc3)on2)CC1c1ccccc1 (stereo not drawn),-7.12% (inactive) and -3.64% (inactive)
13,CCCCC(=O)N(C)c1c(C)nc2ccc(C(=O)NCCCN3CCCC3=O)cn12,-4.09% (inactive)
14,CCCCS(=O)(=O)N1CCCN(c2nc(CCC)nc3onc(-c4cccc(C(F)(F)F)c4)c23)CC1,-3.14% (inactive)
15,CC(=O)CC1(O)C(=O)Nc2ccc(I)cc21 (stereo not drawn),2.23% (inactive)
16,COc1ccc2cnn(-c3cccc(Cl)c3)c(=O)c2c1OC,-0.243% (inactive)
17,N#CC1C(=N)SC(=N)C(C#N)C1c1ccco1 (stereo not drawn),53.9% (active)
18,CCc1cnc(COc2ccc(OC3CCCCNC3=O)cc2)o1 (stereo not drawn),-10.1% (inactive)
19,CC1c2ccsc2CCN1C(=O)Cc1csc(-c2ccsc2)n1 (stereo not drawn),-10.7% (inactive)
20,CS(=O)(=O)c1ccc(-c2ccc(NS(=O)(=O)c3cccs3)cc2)nn1,-9.35% (inactive)
21,CCc1ccc(C2C(C#N)C(=N)SC(=N)C2C#N)cc1 (stereo not drawn),-0.735% (inactive)
22,Cc1ccc(S(=O)(=O)Oc2c(CO)cc(C)cc2CO)cc1,-8.05% (inactive)
23,O=C(O)C=Cc1ccc(Br)s1,-0.785% (inactive)

row,Structure (SMILES),inhibition
1,COc1nc(C)cc(C)c1CNC(=O)C(=O)N1CCc2ccccc21,4.25% (inactive)
2,COc1ccc(NS(=O)(=O)c2cc(C(=O)Nc3ccc(C)cc3)ccc2C)cc1,-2.65% (inactive)
3,COc1cc(S(=O)(=O)Nc2c(F)cccc2F)cc(C(=O)O)c1OC,9.01% (inactive)
4,Cc1cc(C(=O)N2CCC(N(C)C)C2)ccc1NC(=O)c1ccco1 (stereo not drawn),-11.4% (inactive)
5,O=C(CCCOc1cccc(Cl)c1Cl)N1CCN(C2CCOC2)CC1 (stereo not drawn),-4.45% (inactive)
6,O=[N+]([O-])c1cc(S(=O)(=O)C(F)(F)F)ccc1N1CCCC1,-6.28% (inactive)
7,O=C(OCC(=O)N1CCCC1c1ccc(Cl)c(Cl)c1)C1CCOC1 (stereo not drawn),-2.27% (inactive)
8,C=CCNCc1cnc(S(=O)(=O)Cc2ccc(F)cc2)n1C(C)C,-5.49% (inactive)
9,Cc1csc(C2CCN(S(=O)(=O)c3ccc(F)cc3Cl)CC2)n1,-7.52% (inactive)
10,CCCc1nnc2sc(Cc3csc(C)n3)nn12,-7.66% (inactive)
11,COc1cccc(-c2nn(Cc3ccccc3)c(=O)c3nc(C)sc23)c1,-0.0493% (inactive)
12,CC(=O)N1CCN(C(=O)COC(=O)c2ccc3ccccc3c2O)CC1,-3.7% (inactive)
13,COc1cc(C(=O)Nc2oc3ccccc3c(=O)c2-c2ccccc2)cc(OC)c1OC,-4.49% (inactive)
14,Cc1cccc(S(=O)(=O)N2CCN(c3cc(-n4ccnc4)nc(C)n3)CC2)c1,-1.12% (inactive)
15,NS(=O)(=O)c1ccc(CNc2ccc3ncc(-c4ccc(Oc5ccccc5)cc4)n3n2)cc1,-8.75% (inactive)
16,CCOC(=O)c1sc(NC(=O)CCCl)c(C(=O)OCC)c1C,-5.41% (inactive)
17,Cc1ccc(C)c(C(C)NC(=O)c2ccccc2-c2nn[nH]n2)c1 (stereo not drawn),-2.34% (inactive)
18,Cc1cc(C)n(CC2CCN(C(=O)C3CCN(S(C)(=O)=O)CC3)CC2)n1,-9.09% (inactive)
19,CS(=O)(=O)N1CCCC(NCc2ccc(-c3ccc(C(F)(F)F)cc3)o2)C1 (stereo not drawn),-7.61% (inactive)
20,Cc1sc2ncn(CC(=O)O)c(=O)c2c1C,-2.86% (inactive)
21,COCCCN(CC(=O)N(Cc1ccc2c(c1)OCO2)Cc1cccs1)C(=O)C1C[C@H]1c1ccccc1 (stereo partly drawn),-8.64% (inactive)
22,CC(C)(CCl)C(=O)N1CCN(c2ncnc3c2nnn3-c2cccc(F)c2)CC1,-5.18% (inactive)
23,COc1cccc(CN2CCC(C(=O)NC(c3cccc(OC)c3)c3ccccn3)CC2)c1 (stereo not drawn),-3.62% (inactive)

row,Structure (SMILES),inhibition
1,Cc1ccc(/C=C/C(=O)N(C)C(C)c2cccc(S(N)(=O)=O)c2)o1 (stereo not drawn),-0.284% (inactive)
2,O=C(Nc1ccc(F)cc1)c1csc(CSc2nnc(Cc3ccccc3)n2-c2cccc(Cl)c2)n1,5.96% (inactive)
3,CCn1nc(C(=O)O)c2c1CCC(N(C)CCn1ccnc1C)C2 (stereo not drawn),-7.94% (inactive)
4,O=C(O)c1cc(-c2ccco2)nn1-c1ccccc1Cl,-7.88% (inactive)
5,CC(C)(C)c1cc2nc(-c3ccccc3)cc(C(=O)NC3CCCCNC3=O)n2n1 (stereo not drawn),1.91% (inactive) and -3.83% (inactive)
6,N#Cc1cccc(NC(=O)CN(Cc2ccco2)Cc2cccs2)c1,-0.473% (inactive)
7,CC(=O)N(c1ccccc1)C1C=C(Nc2ccccc2)C(=O)C1 (stereo not drawn),-10.4% (inactive)
8,CN(C)c1ccc(N2CC(=O)C(c3nc(-c4cccc(Cl)c4)cs3)C2=N)cc1 (stereo not drawn),148% (active)
9,CS(=O)(=O)N1CCC(C(=O)NCc2cc(-c3ccc4c(c3)OCCO4)on2)CC1,-5.92% (inactive)
10,O=C(CCC1CCN(C(=O)c2cccc(-n3cccn3)c2)CC1)Nc1ccccc1,-9.6% (inactive)
11,Cc1nn(C)c(C)c1CN(C(=O)C1CC(=O)N(CC(C)C)C1)C1CC1 (stereo not drawn),-3.8% (inactive)
12,CC(C)CN(CC(C)C)C(=O)c1cccnc1Nc1cccc(C(F)(F)F)c1,-2.78% (inactive)
13,CC(C)CC(CNc1ccc(S(=O)(=O)N2CCCCC2)cc1[N+](=O)[O-])N1CCOCC1 (stereo not drawn),-5.16% (inactive)
14,COc1cccc(CN2CCCN(c3nc(Cc4ccccc4)nc4c3c(C)nn4-c3ccc(F)cc3)CC2)c1,-3.74% (inactive)
15,COc1ccc(-c2nc3ccccc3c(=O)n2Cc2ccc(F)cc2)c(OC)c1OC,-5.68% (inactive)
16,Cc1nn(C)c2ncc(C(=O)NCCn3cnnc3C(C)C)cc12,1.28% (inactive)
17,CCC(C)(C)NC(=O)[C@H](CC(C)C)N1CC[C@@]2(CCCN2C(=O)CCC(C)=O)C1=O,0.355% (inactive)
18,Cc1ccccc1N(CCCN1C(=O)c2cccc3cccc(c23)C1=O)C(=O)c1ccc([N+](=O)[O-])cc1,-1.77% (inactive)
19,Cn1cnnc1Sc1ccc(Cl)cc1NC(=O)C1CCCCC1,-8.95% (inactive)
20,COc1cccc(-c2nc(OCc3ccc(F)cc3)nn2-c2cccc(NC(=O)C3CCC3)c2)c1,-6.9% (inactive)
21,CC(NC(=O)c1ccc(Br)cc1F)C(=O)N1CCOCC1 (stereo not drawn),-5.97% (inactive)
22,COC(=O)c1c(C)[nH]c(C(=O)N2CCCC2c2ccc(OC)cc2)c1C (stereo not drawn),-3.09% (inactive)
